Hit rate of the full screen: of about 85,000 compounds, about 5,100 (6%) were called active.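 The calls were made as follows: active = viability at or below 40%; inactive = viability above 40%.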 Only a selection was taken, and actives are over-represented in it overall.
Experiment: H69AR cell viability reduction – human, 86K library, primary screen (AID 598);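 also: multidrug resistant small cell line overexpressing MRP-1 efflux transporter; 100% = mean luminescence of untreated control wells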
Settings: H69AR lung tumor viability, ATP luminescence, 72 h; at 10 µM; hits give low values

SMILES | viability
Cc1ccc(Nc2nnc(SCc3ccccc3)s2)cc1 | 98.2% (inactive)
O=S(=O)(c1ccc(Br)cc1)n1ccc2ccccc21 | 8.36% (active)
Cc1ccc(-n2c(SCC(=O)Nc3ccc4c(c3)OCO4)nnc2-c2ccccn2)cc1 | 65.9% (inactive)
Cc1cccc(C2c3c(n(C)c(=O)n(C)c3=O)N=C3c4ccccc4C(=O)C32)c1 (configuration not stated) | 4.39% (active)
COc1ccccc1NC(=O)C1CCCN(c2cc(C)nc3ncnn23)C1 (configuration not stated) | 85.4% (inactive)
CC(C)(C)N1CC(c2nc3ccccc3n2Cc2ccc(F)cc2)CC1=O (configuration not stated) | 79.4% (inactive)
COC(=O)c1ccc(NC(=O)C23CC4CC(C2)CC(n2cnc(Cl)n2)(C4)C3)cc1 | 72.7% (inactive)
COC(=O)COc1ccc2oc(=O)cc(C)c2c1 | 91.9% (inactive)
O=C(NC1CCC(O)CC1)c1ccc(S(=O)(=O)NCc2ccco2)cc1 (configuration not stated) | 96.7% (inactive)
Cc1cccc(N2CCN(C(=O)c3cc4c(=O)[nH]c5ccccc5c4n3C)CC2)c1C | 36% (active)
Cc1cc(NC(=O)Cn2nc(C(F)(F)F)c3c2CCCC3)no1 | 35.8% (active)
c1ccc2c(-c3nn4nnnc4c4ccccc34)cccc2c1 | 64.8% (inactive)
COc1cc(OC)c(-n2c(C)cc(C=O)c2C)cc1Cl | 104% (inactive)
Cc1ccc(S(=O)(=O)NCCSC(C)(C)C)cc1 | 106% (inactive)
CCOC(=O)C(C)Sc1nc2ccccc2c(=O)n1CC1CCCCC1 (configuration not stated) | 82.4% (inactive)
COc1ccc(-n2ncc3c(N4CCCc5ccccc54)ncnc32)cc1 | 100% (inactive)
CN(C)c1ccc(CNC2C3CC4CC(C3)CC2C4)cc1 (configuration not stated) | 99.4% (inactive)
CC(C)Oc1ccc(C(=O)NC(C)(C)CO)cc1 | 106% (inactive)
Nc1ccc(C(=O)OCC(=O)NC2CCCc3ccccc32)cc1[N+](=O)[O-] (configuration not stated) | 63.4% (inactive)
CCOC(=O)c1sc(=S)n2c1[nH]c(=O)c1ccc(C(=O)OC)cc12 | 36.7% (active)
CC(=O)N1CCN(CCN=CC2=C(O)CC(C)(C)CC2=O)CC1 | 101% (inactive)
CCc1ccc(CNC(=O)C2CC(=O)N(CCc3ccc(C)cc3)C2)cc1 (configuration not stated) | 99.5% (inactive)
CC(C)(C)c1ccc(OC2=CS(=O)(=O)c3ccccc32)cc1 | 88% (inactive)
C#CCN(N(C)c1ncc(C(F)(F)F)cc1Cl)S(=O)(=O)c1ccc2ccccc2c1 | 84% (inactive)
O=C(CCN1C(=O)c2ccccc2C1=O)Nc1cccc(F)c1 | 98.2% (inactive)

SMILES | viability
Clc1ccc(C2CC(c3cccs3)n3ncnc3N2)cc1Cl (configuration not stated) | 35.8% (active)
O=C(CSc1nnc(-c2cccnc2)n1CCc1ccccc1)NCc1ccccc1 | 89.6% (inactive)
CCn1c(C)nc2c1C(=O)c1ccccc1C2=O | 69.1% (inactive)
CN(Cc1ccccc1)C(=O)CCNC(=O)Cn1cnc2ccccc2c1=O | 93.7% (inactive)
Cc1cc(=O)oc2cc(NC(=O)C3CC(=O)N(Cc4ccccc4)C3)ccc12 (configuration not stated) | 96.1% (inactive)
CCOCCCNC(=O)C(NC(=O)CNC(=O)c1ccccc1)c1ccc(C)cc1 (configuration not stated) | 101% (inactive)
Cc1cc(S(=O)(=O)NC2CCCCC2)ccc1OCC(=O)NCc1cccnc1 | 107% (inactive)
O=C(Nc1ccc(F)c(Cl)c1)C1CCN(S(=O)(=O)c2cccnc2)CC1 | 71.8% (inactive)
COc1ccc(Nc2cc(=O)oc3ccccc23)cc1 | 18.4% (active)
Cc1[nH]n(-c2cccc(Cl)c2)c(=O)c1-c1ccc(Cl)cc1 | 109% (inactive)
Cc1ccsc1C(C(=O)NC1CCCCC1)N(C(=O)Cc1cccs1)C1CC1 (configuration not stated) | 25.5% (active)
CCOC(=O)C1=C(O)CSC1=Nc1cccc(Cl)c1 | 91.2% (inactive)
Cc1nc2ccc(C(=O)N3CCN(c4ccccc4)CC3)cc2s1 | 91.5% (inactive)
CCSc1nnc(NC(=O)c2ccc(C)cc2)s1 | 103% (inactive)
CCOC(=O)CN1C(=O)C(O)(CC(=O)c2ccccn2)c2ccccc21 (configuration not stated) | 46.4% (inactive)
COc1ccc(/C=C/C(=O)Nc2c(C)nn(C)c2C)cc1COc1ccc(Br)cc1 | 57.5% (inactive)
CCOc1ccccc1C(=O)NC1CC2CCCC(C1)N2Cc1ccccc1 (configuration not stated) | 72.2% (inactive)
CC1=NN(/C(=N\c2nnc(C)s2)Nc2ccccc2)[C@H](c2ccc(C)cc2)S1 | 56.5% (inactive)
CCc1ccc(CNC(=O)CCc2nc(-c3cccs3)no2)cc1 | 98.2% (inactive)
CCOC(=O)CN(Cc1ccc(OC)c(OC)c1)S(=O)(=O)c1ccc(OC)cc1 | 87.8% (inactive)
COc1ccccc1-c1nc(C#N)c(N2CCC(C(N)=O)CC2)o1 | 95.8% (inactive)
FC(F)(F)c1cnc(Oc2ccccc2-c2nnc(-c3ccc(Cl)cc3)o2)c(Cl)c1 | 92.2% (inactive)
OC(CN=c1sc2ccccc2n1CC(O)COc1ccccc1)COc1ccccc1 (configuration not stated) | 23.3% (active)
OC(C#CCN1CCOCC1)(c1ccccc1)C1CCCCC1 (configuration not stated) | 79.2% (inactive)
COc1ccccc1NC(=O)c1ccc(C)s1 | 92.7% (inactive)

SMILES | viability
COC(=O)c1cc(NC(=O)C2C3C=CC(C3)C2C(=O)O)cc(C(=O)OC)c1 (configuration not stated) | 94.8% (inactive)
CCN(c1ccccc1)S(=O)(=O)c1ccc(N)cc1 | 89.9% (inactive)
COc1ccc(-c2ccc(-c3noc(-c4ccncc4)n3)c(OC)n2)cc1 | 93.4% (inactive)
CCCCOc1ccc(Cl)cc1CSc1nncn1N | 94% (inactive)
CCN1CCCC1Cn1cnc2c([nH]c3cc(OC)ccc32)c1=O (configuration not stated) | 79.9% (inactive)
CCCOn1c(-n2nc(C)cc2C)nc2ccccc2c1=O | 93.8% (inactive)
Cc1cc(=O)oc2cc(OCC3CC(c4ccccc4Cl)=NO3)ccc12 (configuration not stated) | 27.1% (active)
Cc1csc(NC(=O)NC2(C(F)(F)F)Oc3ccccc3O2)n1 | 22.9% (active)
CCOC(=O)c1ccc(-n2c(C)nc3c(cnn3-c3ccccc3C)c2=O)cc1 | 96.7% (inactive)
CCCC(=O)N1c2ccccc2NC2=C(C(=O)CCC2)C1c1ccc(F)cc1 (configuration not stated) | 92.9% (inactive)
O=c1c(-c2ccc3c(c2)OCCO3)c(C(F)(F)F)oc2cc(O)cc(O)c12 | 39% (active)
Cc1ccc(OCC(=O)N2CCN(C(=O)c3cccnc3)CC2)cc1 | 86.2% (inactive)
COc1ccc(C2=NO[C@@H]3C(=O)N(Cc4ccccc4)C(=O)[C@H]23)cc1OC | 95.8% (inactive)
Cc1cccc(N2C(=O)c3cccnc3C2=O)c1 | 92.3% (inactive)
CC(C)c1nc(N2CCOCC2)c(C#N)c2c1COC(C)(C)C2 | 79.6% (inactive)
CCC(=O)NCCc1nc2ccccc2n1CC | 95.2% (inactive)
Cn1c(=O)c2c(nc(N3CCCCCC3)n2CC(O)COc2ccc(Cl)cc2)n(C)c1=O (configuration not stated) | 28.2% (active)
O=C(Oc1ccccc1C(=S)N1CCCCC1)c1cc([N+](=O)[O-])cc([N+](=O)[O-])c1 | 94.3% (inactive)
CCCn1nnc2sc3c(c2c1=O)CCC(C)C3 (configuration not stated) | 96.7% (inactive)
CCOC(=O)c1c(NC(=O)CSc2nnc(CNc3ccc(C)cc3C)o2)sc(C)c1C | 92.8% (inactive)
CC1(C)COC(c2cccn2Cc2ccccc2Cl)=N1 | 104% (inactive)
Cc1cc(C)cc(N(CC(=O)Nc2c(C)n(C)n(-c3ccccc3)c2=O)S(C)(=O)=O)c1 | 93.1% (inactive)
COc1cccc(OCC(O)CN2CCN(CCO)CC2)c1 (configuration not stated) | 96.9% (inactive)
Cn1c(Cc2cccc3ccccc23)nnc1SCC(=O)N1CCN(c2cccc(Cl)c2)CC1 | 38.5% (active)
NC(=O)c1ncc(C(F)(F)F)cc1Oc1ccc(F)cc1 | 102% (inactive)

SMILES | viability
CCN1CCN(c2ncnc3c2oc2nc(C)c4c(c23)CC(C)(C)OC4)CC1 | 81.8% (inactive)
CC1CCN(C(=O)c2cc3nc(C4CC4)cc(C(F)(F)F)n3n2)CC1 | 97.6% (inactive)
CCCC(=O)Nc1ccc(Cl)c(NC(=O)c2ccc(Br)o2)c1 | 28.2% (active)
CCCCNC(=O)C1CCCNC1=O (configuration not stated) | 98.9% (inactive)
COc1ccccc1NC(=O)CC(NCCN(C)C)C(=O)O (configuration not stated) | 99.1% (inactive)
CCCc1[nH]nc2c1C(c1ccc(Br)s1)C(C#N)=C(N)O2 (configuration not stated) | 1.42% (active)
COc1ccc(S(=O)(=O)NCc2ccc(C(=O)N(C)Cc3ccco3)cc2)cc1 | 76.5% (inactive)
Cc1cc(C(F)F)n2nc(C(=O)Nc3ccc(S(=O)(=O)NC45CC6CC(CC(C6)C4)C5)cc3)nc2n1 | 115% (inactive)
N#Cc1c(N)nc2c3c(sc(=N)c2c1N)NC(=O)CC3c1ccccc1Cl (configuration not stated) | 113% (inactive)
COc1ccc(C)cc1S(=O)(=O)NCCc1ccccc1 | 96% (inactive)
Cc1nnc(OCC(=O)NCCC2=CCCCC2)c2ccccc12 | 101% (inactive)
CC(Nc1nc(N2CCCC2)nc2ccccc12)c1ccccc1 (configuration not stated) | 12.4% (active)
COc1ccc(C(=O)n2nc(-c3ccc(C)cc3)nc2N)cc1OC | 22% (active)
Cc1ccc(OC(=O)c2ccccc2C(=O)OCC(F)(F)C(F)F)cc1 | 99.1% (inactive)
COc1cc(OC)c(NC(=O)c2ccc(Br)o2)cc1Cl | 58.5% (inactive)
CCCCN(CCCC)C(=O)CCS(=O)(=O)c1ccc2c(c1)n(C)c(=O)c(=O)n2C | 70.2% (inactive)
CC1(C)CCCC2=C1CC1C(=O)N(c3ccccc3)C(=O)C1C2 (configuration not stated) | 84% (inactive)
O=C(Cn1cnc2c(nnn2Cc2ccc(F)cc2)c1=O)NCc1ccc2c(c1)OCO2 | 95.8% (inactive)
Fc1ccc(-n2c(Cc3ccccc3)nnc2SCc2nc(-c3ccc(Cl)cc3)no2)cc1 | 90.9% (inactive)
Cc1ccc(Nc2nc(CSc3nnnn3-c3ccccc3)cc(=O)[nH]2)cc1 | 23.1% (active)
Cc1cccc(-n2ncc3c(N4CCc5ccccc54)ncnc32)c1 | 33.3% (active)
NC(=O)C1(N2CCCCC2)CCN(C2CC(=O)N(Cc3ccc(N4CCCC4=O)cc3)C2=O)CC1 (configuration not stated) | 100% (inactive)
